Inconclusive results are not listed. Activity calls are given as the source filed them. The calls were made as follows: active = hit-call score of the fitted dose curve at least 0.9, where 1 is the maximum; inconclusive = response in the unintended direction; inactive = score below 0.9.
Experiments:
[1] = ATG_XTT_Cytotoxicity: Cytotoxicity Assessment in the Attagene TRANS-FACTORIAL HepG2 Assay (AID 2283584)
Summary of the method: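 Cells: human HepG2, transiently transfected with MRTU reporter constructs. Exposure 24 h. Readout: XTT, cell number. Baseline/neg ctrl DMSO; loss-of-signal scored.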

[2] = TOX21_p53_BLA_p2_viability: Viability Assessment in the Tox21 HCT-116 p53 Agonism Beta-lactamase Assay, Phase 2 (AID 2283591);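 also: compound exposure lasted 16 h at 37 °C; actives lower the ATP signal meaning cytotoxicity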
Summary of the method: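 Cytotoxicity readout: CellTiter-Glo ATP luminescence, 30 min at room temperature, after the beta-lactamase read. Cells were HCT116 exposed 16 h at 37C to compounds pin-transferred at 217-fold dilution from DMSO stocks.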

[3] = TOX21_p53_BLA_p4_viability: Viability Assessment in the Tox21 HCT-116 p53 Agonism Beta-lactamase Assay, Phase 4 (AID 2283597);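 also: hits lower the luminescence signal meaning cytotoxicity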
Summary of the method: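 Cells plated, 5 h pre-incubation; DMSO compounds pinned (217-fold dilution); 16 h, 37C/5% CO2; CCF4-AM 2 h RT; CellTiter-Glo 30 min RT; luminescence read.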

[4] = target: Cellular tumor antigen p53 (Homo sapiens) (UniProt P04637); assay: TOX21_p53_BLA_p5_ratio: Tox21 HCT-116 p53 Agonism Beta-lactamase Assay, Ratio, Phase 5 (AID 2283599)
Cellular tumor antigen p53 (Homo sapiens), sequence (P04637 whole entry, looked up): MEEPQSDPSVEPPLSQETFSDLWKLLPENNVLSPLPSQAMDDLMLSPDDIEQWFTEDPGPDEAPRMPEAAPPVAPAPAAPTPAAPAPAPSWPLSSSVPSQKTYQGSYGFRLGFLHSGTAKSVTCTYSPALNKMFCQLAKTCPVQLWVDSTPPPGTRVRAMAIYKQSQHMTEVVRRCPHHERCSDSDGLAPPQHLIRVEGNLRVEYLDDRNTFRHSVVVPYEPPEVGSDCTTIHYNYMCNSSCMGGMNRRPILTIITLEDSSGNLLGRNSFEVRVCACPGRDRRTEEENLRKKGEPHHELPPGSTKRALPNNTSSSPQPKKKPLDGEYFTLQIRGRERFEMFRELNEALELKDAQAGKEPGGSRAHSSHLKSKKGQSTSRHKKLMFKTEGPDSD
Summary of the method: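 Beta-lactamase reporter ratio (blue 460 nm over green 530 nm, 405 nm excitation) after 2 h CCF4-AM loading, in HCT-116 cells exposed 16 h at 37 C to compounds pinned at 217-fold dilution. Increases relative to DMSO baseline scored.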

[5] = target: Cellular tumor antigen p53 (Homo sapiens) (UniProt P04637); assay: TOX21_p53_BLA_p3_ratio: Tox21 HCT-116 p53 Agonism Beta-lactamase Assay, Ratio, Phase 3 (AID 2283596)
Summary of the method: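 HCT116 p53-bla cells (4000/well) given compound in DMSO (217-fold dilution) after 5 h, incubated 16 h at 37C. CCF4-AM substrate 2 h at room temperature; 460/530 nm emission ratio, gain fitted against DMSO.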

[6] = TOX21_p53_BLA_p5_viability: Viability Assessment in the Tox21 HCT-116 p53 Agonism Beta-lactamase Assay, Phase 5 (AID 2283600)
Summary of the method: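 4000 cells/well; 5 h pre-incubation; DMSO compounds pin-transferred, 217-fold dilution; 16 h, 37C/5% CO2; CCF4-AM 2 h RT; CellTiter-Glo 30 min RT; luminescence.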

[7] = TOX21_p53_BLA_p3_viability: Viability Assessment in the Tox21 HCT-116 p53 Agonism Beta-lactamase Assay, Phase 3 (AID 2283593);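 also: cells exposed to compound for 16 h before reading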
Summary of the method: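 Cellular ATP was quantified by CellTiter-Glo luminescence, read after 30 min at room temperature. Beforehand, HCT116 cells (4000/well) received compound 5 h post-seeding, 217-fold diluted from DMSO, then incubated 16 h at 37C.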

[8] = target: Cellular tumor antigen p53 (Homo sapiens) (UniProt P04637); assay: TOX21_p53_BLA_p4_ratio: Tox21 HCT-116 p53 Agonism Beta-lactamase Assay, Ratio, Phase 4 (AID 2283601)
Summary of the method: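 Signal is the blue/green (460nm/530nm) ratio of cleaved versus uncleaved CCF4-AM substrate, read after 2 h substrate loading. Cells were HCT116 carrying the p53-responsive beta-lactamase reporter, dosed 16 h at 37C, 5% CO2; CellTiter-Glo measured in parallel.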

[9] = target: Cellular tumor antigen p53 (Homo sapiens) (UniProt P04637); assay: TOX21_p53_BLA_p2_ratio: Tox21 HCT-116 p53 Agonism Beta-lactamase Assay, Ratio, Phase 2 (AID 2283592)
Summary of the method: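 HCT116 p53-bla; 4000 cells/well; 5 h pre-incubation; cpd in DMSO, 217-fold dilution; 16 h 37C/5% CO2; CCF4-AM 2 h RT; Ex 405, Em 460/530 ratio; DMSO = baseline; positive fitting direction.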

Measured: outcome

Clc1ccc(C(Cl)(Cl)Cl)cn1
inactive: [1] | [2] | [3] | [4]

Oc1ccc(Cc2ccc(O)cc2)cc1
inactive: [1] | [5] | [6]

O=NN1CCOCC1
not listed: [2] | [6] | [9]
inactive: all other assays above

CCC[N+](CCC)(CCC)CCC
inactive: [1] | [2] | [5] | [4]

C#C[C@]1(O)CC[C@H]2[C@@H]3CCC4=CC(=O)CC[C@]4(C)[C@H]3CC[C@@]21C
not listed: [2]
inactive: all other assays above

CC(=O)CN(CC(C)=O)N=O
inactive: [1] | [9] | [3]

C#CCOC(=O)/C=C(C)/C=C/CC(C)CCCC(C)C (configuration not stated)
inactive: [1] | [7] | [3]

C=CCCl
inactive: [1] | [7] | [5] | [4]

CC(C)[N+](=O)[O-]
not listed: [2] | [6] | [7]
inactive: all other assays above

Nc1ccc(-c2ccccc2)cc1
not listed: [2] | [6] | [7]
inactive: all other assays above

Reference: PubChem BioAssay (EPA / NIEHS)
